# Measurements reported in PubChem BioAssay (Tox21).
# “And” between values parts separate entries of the source, which are not always exact repeats. Identical values can stand only once. Results filed as inconclusive are left out. A call without a number means that no potency is given here. A structure can be active in one record and inactive in another. The source made the active and inactive calls. Unless noted, the call rests on the fitted dose curve; in most records, active means well fitted curve in the direction sought with a large enough effect in the repeat runs; inconclusive means weak or mixed curves; inactive means no such curve, though single readings can be large; an effect the other way counts as inactive or inconclusive.
# Legend:
# [1] = qHTS assay to identify small molecule antagonists of the androgen receptor (AR) signaling pathway using the MDA cell line in the presence of 0.5 nM R1881 - cell viability counter screen (AID 1259242); further: nearly all actives have a fitted effect of over 45% in size; further: potency means the concentration at half of the fitted maximal effect
# Procedure, shortened: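 Cells seeded at 3,000/well and allowed 5 hr at 37C, 0% CO2 before compound transfer and R1881 (0.5 nM final) addition; 16 hr later, live-cell protease fluorescence indicated cytotoxicity.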
# [2] = target: Androgen receptor (Homo sapiens) (UniProt P10275); assay: qHTS assay to identify small molecule antagonists of the androgen receptor (AR) signaling pathway using the MDA cell line in the presence of 0.5 nM R1881 (AID 1259243); further: nearly all actives have a fitted effect of over 50% in size
# Androgen receptor (Homo sapiens), sequence (P10275 whole entry, looked up): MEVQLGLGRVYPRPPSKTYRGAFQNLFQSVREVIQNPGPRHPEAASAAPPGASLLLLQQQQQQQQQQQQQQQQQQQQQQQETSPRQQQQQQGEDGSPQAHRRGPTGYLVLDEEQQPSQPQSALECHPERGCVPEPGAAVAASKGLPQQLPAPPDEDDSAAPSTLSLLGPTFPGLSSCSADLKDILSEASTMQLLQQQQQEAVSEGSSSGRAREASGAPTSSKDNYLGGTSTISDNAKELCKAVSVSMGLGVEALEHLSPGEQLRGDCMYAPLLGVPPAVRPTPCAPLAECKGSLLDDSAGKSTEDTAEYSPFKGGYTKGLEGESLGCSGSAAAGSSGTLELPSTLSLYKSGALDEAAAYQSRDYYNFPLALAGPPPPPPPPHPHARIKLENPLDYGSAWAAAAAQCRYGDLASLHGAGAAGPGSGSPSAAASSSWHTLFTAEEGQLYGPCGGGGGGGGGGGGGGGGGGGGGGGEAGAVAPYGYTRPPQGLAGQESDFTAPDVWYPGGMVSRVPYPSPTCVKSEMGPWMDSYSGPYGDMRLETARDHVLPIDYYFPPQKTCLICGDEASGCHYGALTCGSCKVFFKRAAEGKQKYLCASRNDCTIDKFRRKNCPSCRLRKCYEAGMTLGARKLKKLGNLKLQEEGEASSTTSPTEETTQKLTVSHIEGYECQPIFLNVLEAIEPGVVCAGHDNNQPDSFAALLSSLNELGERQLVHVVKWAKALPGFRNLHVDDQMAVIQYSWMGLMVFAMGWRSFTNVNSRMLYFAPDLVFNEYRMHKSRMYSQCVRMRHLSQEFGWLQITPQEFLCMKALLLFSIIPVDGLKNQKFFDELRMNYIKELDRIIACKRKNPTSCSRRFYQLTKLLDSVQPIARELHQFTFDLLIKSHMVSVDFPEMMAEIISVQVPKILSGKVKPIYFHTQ
# Procedure, shortened: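 Luminescence from an AR/GR-responsive MMTV-luciferase construct in MDA-kb2 breast carcinoma cells, read 30 min after ONE-Glo, following 16 hr co-treatment with compounds and 0.5 nM R1881.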
# [3] = target: Estrogen receptor (Homo sapiens) (UniProt P03372); assay: qHTS assay to identify small molecule antagonists of the estrogen receptor alpha (ER-alpha) signaling pathway using the BG1 cell line in the presence of 0.1 nM 17-beta-estradiol (AID 1259244); further: nearly all actives have a fitted effect of over 50% in size
# Estrogen receptor (Homo sapiens), sequence (P03372 whole entry, looked up): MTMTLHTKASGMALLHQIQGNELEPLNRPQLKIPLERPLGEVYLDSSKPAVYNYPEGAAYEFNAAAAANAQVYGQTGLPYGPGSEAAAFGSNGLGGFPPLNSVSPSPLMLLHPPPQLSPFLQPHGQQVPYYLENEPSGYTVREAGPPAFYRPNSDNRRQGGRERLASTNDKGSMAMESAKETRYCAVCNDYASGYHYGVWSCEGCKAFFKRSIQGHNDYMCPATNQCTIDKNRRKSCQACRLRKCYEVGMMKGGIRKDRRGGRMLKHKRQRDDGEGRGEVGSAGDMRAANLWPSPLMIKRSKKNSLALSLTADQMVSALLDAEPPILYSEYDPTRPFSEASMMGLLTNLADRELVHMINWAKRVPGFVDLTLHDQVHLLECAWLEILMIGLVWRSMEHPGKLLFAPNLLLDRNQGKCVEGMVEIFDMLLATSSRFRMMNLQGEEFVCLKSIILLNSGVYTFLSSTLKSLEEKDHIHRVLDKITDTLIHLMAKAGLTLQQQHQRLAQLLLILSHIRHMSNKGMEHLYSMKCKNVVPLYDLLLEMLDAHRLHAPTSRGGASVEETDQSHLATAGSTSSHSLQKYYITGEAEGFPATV
# Procedure, shortened: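 Luciferase signal from VM7Luc4E2 ERE-reporter cells, co-dosed with test compound and 0.1 nM final 17beta-estradiol for 22 h, read with ONE-Glo.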
# [4] = qHTS assay to identify small molecule HDAC inhibitors (AID 1259364); further: potency means the concentration at half of the fitted maximal effect;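 further: wild-type HCT-116 cells with endogenous class I/II HDAC activity; nearly all actives have a fitted effect of over 45% in size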
# Procedure, shortened: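 HCT-116 wt cells, 1,500/well, overnight attach. Compounds (DMSO) 2 h, 37 °C. HDAC-Glo I/II, 30 min RT. Luminescence.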
# [5] = qHTS assay to identify small molecule HDAC inhibitors - cell viability counter screen (AID 1259365); further: series mostly up to about 92 µM; nearly all actives have a fitted effect of over 50% in size
# Procedure, shortened: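 Wild-type HCT-116 cells were seeded at 1,500 per well, incubated overnight at 37 C, then exposed to compounds in DMSO for 2hr. Viability was read by CellTiter-Glo luminescence after 30min at room temperature.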
# [6] = qHTS assay to identify small molecule agonists of the sonic hedgehog signaling (Shh) pathway - cell viability counter screen (AID 1259366); further: nearly all actives have a fitted effect of over 50% in size; further: potency means the concentration at half of the fitted maximal effect
# Procedure, shortened: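 NIH/3T3-derived 3T3 Gli1-Luc cells (stable Gli1-responsive firefly luciferase reporter) were seeded, rested 4 hr at 37 C/5% CO2, then exposed to compounds in DMSO for 24 hr; viability was read by CellTiter-Fluor fluorescence in the same wells.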
# [7] = qHTS assay to identify small molecule antagonists of the sonic hedgehog signaling (Shh) pathway - cell viability counter screen (AID 1259367); further: nearly all actives have a fitted effect of over 55% in size; further: potency means the concentration at half of the fitted maximal effect
# Procedure, shortened: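 Tox21 library chemicals were tested on a Gli1-Luc NIH/3T3 clone (2,000 cells/well) stimulated by conditioned medium; viability was quantified as fluorescence from CellTiter-Fluor reagent added at 23 hr.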
# [8] = qHTS assay to identify small molecule agonists of the sonic hedgehog signaling (Shh) pathway (AID 1259368; calls by dose curve; further: series mostly up to about 92 µM; nearly all actives have a fitted effect of over 15% in size)
# Procedure, shortened: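 Following a 24 hr incubation with DMSO-dissolved compounds at 37 C, 5% CO2, Gli1-Luc NIH/3T3-derived cells received luciferase reagent for 30 min at room temperature prior to luminescence measurement.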
# [9] = qHTS assay to identify small molecule antagonists of the sonic hedgehog signaling (Shh) pathway (AID 1259369; calls by dose curve; further: nearly all actives have a fitted effect of over 45% in size; further: potency means the concentration at half of the fitted maximal effect)
# Procedure, shortened: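 Read-out is luminescence from a firefly luciferase gene controlled by the Gli1 response element, in 3T3Gli1-Luc cells pre-incubated 4hr then exposed to compounds and conditioned medium for 24hr.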
# [10] = target: Estrogen receptor beta (Homo sapiens) (UniProt Q92731); assay: qHTS assay to identify small molecule antagonists of the estrogen receptor beta (ER-beta) signaling pathway (AID 1259378; active means well fitted inhibition curve with a large enough effect in the signal ratio in the repeat runs, not every such curve was filed as active; the % refers to the signal ratio)
# Estrogen receptor beta (Homo sapiens), sequence (Q92731 whole entry, looked up): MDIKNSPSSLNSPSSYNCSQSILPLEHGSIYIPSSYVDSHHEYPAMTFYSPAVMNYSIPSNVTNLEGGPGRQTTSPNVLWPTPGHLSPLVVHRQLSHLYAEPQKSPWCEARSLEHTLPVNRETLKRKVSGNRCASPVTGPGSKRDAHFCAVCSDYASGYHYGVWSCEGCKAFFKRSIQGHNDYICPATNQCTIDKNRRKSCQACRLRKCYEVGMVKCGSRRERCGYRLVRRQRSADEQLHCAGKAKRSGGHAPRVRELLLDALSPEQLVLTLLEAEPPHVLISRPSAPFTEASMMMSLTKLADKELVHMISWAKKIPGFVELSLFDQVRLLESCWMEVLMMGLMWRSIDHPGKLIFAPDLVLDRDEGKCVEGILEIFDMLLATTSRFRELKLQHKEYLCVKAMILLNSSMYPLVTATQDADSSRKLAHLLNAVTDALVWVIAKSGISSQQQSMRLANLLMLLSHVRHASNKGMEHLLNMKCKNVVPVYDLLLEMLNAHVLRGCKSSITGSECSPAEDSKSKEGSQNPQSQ
# Procedure, shortened: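 ER-beta-UAS-bla HEK293T cells in 2% charcoal-stripped FBS medium treated with compound plus 1nM final 17-beta-estradiol for 16 hr at 37C. Beta-lactamase reporter read by FRET substrate fluorescence after 2 hours at room temperature.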
# [11] = qHTS assay to identify small molecule agonists of the androgen receptor (AR) signaling pathway in the presence of an antagonist - cell viability counter screen (AID 1259379); further: nearly all actives have a fitted effect of over 25% in size; further: potency means the concentration at half of the fitted maximal effect
# Procedure, shortened: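 Each compound was tested at 15 concentrations on MDA-kb2 cells in the presence of 3.0uM nilutamide. Viability was measured by CellTiter-Fluor fluorescence after a 16 hr incubation at 37C in a CO2-free atmosphere.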
# [12] = qHTS assay to identify small molecule agonists of the estrogen receptor beta (ER-beta) signaling pathway - cell viability counter screen (AID 1259380); further: nearly all actives have a fitted effect of over 30% in size; further: potency means the concentration at half of the fitted maximal effect
# Procedure, shortened: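 Compounds dissolved in DMSO were pin-transferred onto ER-beta-UAS-bla HEK293T cells that had settled 6 hr, and exposure ran 16 hr at 37C. Following the reporter read, CellTiter-Glo luminescence after 30 min at room temperature indicated cytotoxicity.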
# [13] = target: Androgen receptor (Homo sapiens) (UniProt P10275); assay: qHTS assay to identify small molecule agonists of the androgen receptor (AR) signaling pathway in the presence of an antagonist (AID 1259381; calls by dose curve; further: nearly all actives have a fitted effect of over 15% in size; further: potency means the concentration at half of the fitted maximal effect)
# Procedure, shortened: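 Plated MDA-kb2 cells (3,000/well) were pre-incubated 5hr, given nilutamide (3.0uM final) or buffer, then dosed with compounds in DMSO at 15 concentrations. Luciferase activity was quantified by luminescence after 16hr at 37C.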
# [14] = target: Estrogen receptor (Homo sapiens) (UniProt P03372); assay: qHTS assay to identify small molecule agonists of the estrogen receptor alpha (ER-alpha) signaling pathway in the presence of an antagonist (AID 1259383; calls by dose curve; further: nearly all actives have a fitted effect of over 15% in size; further: potency means the concentration at half of the fitted maximal effect; on activation: top concentration of the series differs between compounds)
# Procedure, shortened: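 Luminescent ERE-luciferase reporter, VM7Luc4E2 cells (endogenous ER-alpha); 10.0nM ICI-182,780 final; 15-point compound titration; 22hr at 37C; ONE-Glo, 30min RT.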
# [15] = qHTS assay to identify small molecule agonists or antagonists of the thyroid stimulating hormone receptor (TSHR) signaling pathway - wild type cell line counter screen (AID 1259384; calls by dose curve)
# Procedure, shortened: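 Wild-type Hek293 cells, 800/well, 18 h at 37C, then compound with Ro20-1724 for 30 min RT. cAMP by HTRF (cAMP-d2/anti-cAMP cryptate), 1 h RT, fluorescence read. 15 concentrations, triplicates.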
# [16] = target: Thyrotropin receptor (Homo sapiens) (UniProt P16473); assay: qHTS assay to identify small molecule antagonists of the thyroid stimulating hormone receptor (TSHR) signaling pathway (AID 1259385; calls by dose curve; further: nearly all actives have a fitted effect of over 20% in size)
# Thyrotropin receptor (Homo sapiens), sequence (P16473 whole entry, looked up): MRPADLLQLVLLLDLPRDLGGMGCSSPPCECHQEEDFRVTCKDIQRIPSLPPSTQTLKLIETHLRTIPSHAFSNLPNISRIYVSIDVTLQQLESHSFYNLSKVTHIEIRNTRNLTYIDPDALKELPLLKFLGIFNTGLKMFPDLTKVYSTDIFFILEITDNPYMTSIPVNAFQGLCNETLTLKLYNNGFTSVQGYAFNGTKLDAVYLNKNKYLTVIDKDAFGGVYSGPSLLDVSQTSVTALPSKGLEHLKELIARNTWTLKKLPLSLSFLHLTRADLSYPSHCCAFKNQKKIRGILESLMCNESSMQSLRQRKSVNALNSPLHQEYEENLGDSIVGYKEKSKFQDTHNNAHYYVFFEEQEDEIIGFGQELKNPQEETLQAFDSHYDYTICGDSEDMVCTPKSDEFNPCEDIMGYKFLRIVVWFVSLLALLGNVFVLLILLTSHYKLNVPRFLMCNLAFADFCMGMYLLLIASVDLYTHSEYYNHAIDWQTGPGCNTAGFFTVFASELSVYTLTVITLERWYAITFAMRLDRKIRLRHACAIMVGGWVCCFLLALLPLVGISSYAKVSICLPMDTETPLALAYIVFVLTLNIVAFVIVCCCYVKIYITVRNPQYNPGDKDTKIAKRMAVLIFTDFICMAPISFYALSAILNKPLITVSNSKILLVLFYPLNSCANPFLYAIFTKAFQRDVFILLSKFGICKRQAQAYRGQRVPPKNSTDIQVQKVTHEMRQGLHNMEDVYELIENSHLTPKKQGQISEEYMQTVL
# Procedure, shortened: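 TSHR-HEK293 cells (800/well) plated 18 h, then compounds with Ro20-1724 and TSH at 1.5 ng/mL final, 30 min at room temperature. cAMP quantified by HTRF (cAMP-d2/anti-cAMP-cryptate, 1 h); 15 concentrations in triplicate.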
# [17] = qHTS assay to identify small molecule agonists of the estrogen receptor alpha (ER-alpha) signaling pathway in the presence of an antagonist - cell viability counter screen (AID 1259386);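 further: series mostly up to about 92 µM; cells exposed to compounds for 22 h at 37 °C before the viability read; nearly all actives have a fitted effect of over 30% in size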
# Procedure, shortened: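 Using estrogen-depleted VM7Luc4E2 cells, the 15-concentration compound series was applied together with 10.0nM ICI-182,780 and incubated 22hr at 37C/5% CO2. Cell viability was then scored by CellTiter-Fluor.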
# [18] = qHTS assay to identify small molecule antagonists of the estrogen receptor beta (ER-beta) signaling pathway - cell viability counter screen (AID 1259382); further: series mostly up to about 92 µM; nearly all actives have a fitted effect of over 55% in size
# Procedure, shortened: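 CellTiter-Glo ATP luminescence measured after the LiveBLAzer read in the same wells; ER-beta-UAS-bla HEK293T cells, 16 hr compound treatment with 1nM 17-beta-estradiol agonist at 37C, 5% CO2.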
# [19] = qHTS assay to identify small molecule phospholipidosis (PLD) inducers (AID 1259344; active means well fitted curve in the direction sought with a large enough effect; an effect the other way counts as inactive or inconclusive)
# Procedure, shortened: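 Image-based: LipidTOX Red pit count/intensity per well and per cell; HepG2, 24 h compound at 37 C, PFA fixation, Hoechst counterstain.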
# [20] = target: Estrogen receptor beta (Homo sapiens) (UniProt Q92731); assay: qHTS assay to identify small molecule agonists of the estrogen receptor beta (ER-beta) signaling pathway (AID 1259377; active means well fitted activation curve with a large enough effect in the signal ratio in the repeat runs, not every such curve was filed as active; the % refers to the signal ratio)
# Procedure, shortened: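 ER-beta-UAS-bla HEK293T (GripTite) cells carrying a UAS-driven beta-lactamase reporter, in medium with 2% charcoal-stripped FBS, were exposed to compounds for 16 hr at 37C; LiveBLAzer B/G FRET substrate was then added and fluorescence read after 2 hours at room temperature.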
SMILES,Potency [1],Potency [2],Potency [3],Potency [4],outcome [5],Potency [6],Potency [7],outcome [8],Potency [9],Potency [10],Potency [11],Potency [12],Potency [13],Potency [14],outcome [15],outcome [16],Potency [17],Potency [18],outcome [19],outcome [20]
CC(C)(Oc1ccc(C2CC2(Cl)Cl)cc1)C(=O)O (stereo unspecified),inactive,inactive,inactive,inactive,inactive,inactive,inactive,inactive,inactive,inactive,inactive,inactive,inactive,inactive,inactive,inactive,inactive,,,
CC(=O)NS(=O)(=O)c1ccc(N)cc1,inactive,,inactive,inactive,inactive,inactive,inactive,inactive,inactive,inactive,inactive,inactive,,inactive,,,,inactive,,
O=C(c1ccccc1)c1ccccc1,inactive,inactive,,inactive,inactive,inactive,inactive,inactive,inactive,,inactive,inactive,inactive,,,,inactive,inactive,inactive,
Oc1ccc(/C=C/c2cc(O)cc(O)c2)cc1,inactive,inactive,inactive,1.95 µM (active) and 1.22 µM (active) and 2.98 µM (active),inactive,21.9 µM (active) and 24.3 µM (active),30.9 µM (active) and 27.3 µM (active),inactive,9.78 µM (active) and 17.2 µM (active),,inactive,inactive,1.95 µM (active),4.37 µM (active) and 8.63 µM (active) and 13.3 µM (active),inactive,inactive,,,inactive,
COc1c2occc2cc2ccc(=O)oc12,inactive,,,inactive,inactive,inactive,inactive,inactive,,inactive,inactive,inactive,,,inactive,inactive,inactive,,inactive,
O=C(O)/C=C\C(=O)O,,,,inactive,inactive,inactive,inactive,inactive,,inactive,inactive,inactive,,,inactive,inactive,,inactive,,inactive
O=C(O)C(=O)O,inactive,,,inactive,inactive,inactive,inactive,inactive,,,inactive,inactive,,,inactive,inactive,,inactive,,
CCCCCCCCCCCCCCCC(=O)O,inactive,,,inactive,inactive,inactive,inactive,inactive,,inactive,inactive,inactive,,,inactive,inactive,,,,inactive
COc1ccc2[nH]cc(CCNC(C)=O)c2c1,inactive,,inactive,inactive,inactive,inactive,inactive,inactive,,inactive,inactive,inactive,,inactive,inactive,inactive,inactive,,,
O=C(O)CCCCCCCC(=O)O,inactive,,,inactive,inactive,inactive,inactive,inactive,,inactive,inactive,inactive,,,inactive,inactive,,,inactive,
O=C(O)c1cccc([N+](=O)[O-])c1,inactive,,,inactive,inactive,inactive,inactive,inactive,inactive,inactive,inactive,inactive,,,,,,inactive,,
NC(N)=NC(=O)c1nc(Cl)c(N)nc1N,inactive,,inactive,inactive,inactive,inactive,inactive,inactive,,inactive,inactive,inactive,,inactive,inactive,inactive,inactive,,,
O=S(=O)(O)NC1CCCCC1,inactive,,,inactive,inactive,inactive,inactive,inactive,,,inactive,inactive,,,inactive,inactive,inactive,inactive,inactive,
OCCc1ccccc1,inactive,,,inactive,inactive,inactive,inactive,inactive,,,inactive,inactive,,,inactive,inactive,inactive,,inactive,
O=C(O)c1cc(N=Nc2ccc(S(=O)(=O)Nc3ccccn3)cc2)ccc1O,27.4 µM (active) and inactive,,,27.3 µM (active),inactive,21.8 µM (active) and 24.3 µM (active),21.8 µM (active) and 27.3 µM (active),inactive,,inactive,30.7 µM (active) and 30.6 µM (active),inactive,,,inactive,inactive,,,,
CCCCOC(=O)CC(CC(=O)OCCCC)(OC(C)=O)C(=O)OCCCC,inactive,,,inactive,inactive,inactive,inactive,inactive,inactive,inactive,inactive,inactive,,,,,,,,
Cc1ccccc1C(OCCN(C)C)c1ccccc1 (stereo unspecified),inactive,,inactive,inactive,inactive,inactive,inactive,inactive,,inactive,inactive,61.1 µM (active),,inactive,inactive,inactive,inactive,inactive,,
CNC[C@H](O)c1cccc(O)c1,inactive,,,inactive,inactive,inactive,inactive,inactive,,inactive,inactive,inactive,,,inactive,inactive,,inactive,,
O=NO,inactive,,,inactive,inactive,inactive,inactive,inactive,inactive,,inactive,inactive,,,inactive,inactive,,,,
CCCC(CCC)C(=O)O,inactive,,inactive,inactive,inactive,inactive,inactive,inactive,,,inactive,inactive,,inactive,inactive,inactive,,inactive,,
